Experimental data reported in PubChem BioAssay (EPA / NIEHS).
Inconclusive results are not listed. The source holds several records for some structures; these can differ, active in one and inactive in another. Activity calls are given as the source filed them. The calls were made as follows: active = hit-call score of the fitted dose curve at least 0.9, where 1 is the maximum; inconclusive = response in the unintended direction; inactive = score below 0.9.

Assays:
[1] = target: human Opioid Receptor Mu (Opiate Mu), OPRM1 (gene 4988) (UniProt P35372); assay: NVS_GPCR_hOpiate_mu: NovaScreen (NVS) G Protein-Coupled Receptor Assay for human Opioid Receptor Mu (Opiate Mu) (AID 2283290);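 also: hits lower bound tracer signal versus DMSO meaning displacement of the ligand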
Chain of human Opioid Receptor Mu (Opiate Mu), OPRM1 (gene 4988) (P35372 whole entry, looked up): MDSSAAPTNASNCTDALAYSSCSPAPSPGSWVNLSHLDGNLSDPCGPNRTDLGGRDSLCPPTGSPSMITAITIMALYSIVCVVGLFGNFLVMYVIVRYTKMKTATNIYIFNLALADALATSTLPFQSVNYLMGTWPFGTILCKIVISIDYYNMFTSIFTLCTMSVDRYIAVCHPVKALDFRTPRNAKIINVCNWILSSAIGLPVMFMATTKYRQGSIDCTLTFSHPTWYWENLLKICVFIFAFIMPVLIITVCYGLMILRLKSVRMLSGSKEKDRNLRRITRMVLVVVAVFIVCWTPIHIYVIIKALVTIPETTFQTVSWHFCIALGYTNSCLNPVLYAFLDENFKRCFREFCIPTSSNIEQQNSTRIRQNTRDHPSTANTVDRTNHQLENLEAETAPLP
How it was run: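 CHO-derived receptor protein, cell-free; radioligand displacement, filtration + scintillation counting, read at 2.5 h. DMSO = negative control/baseline. Primary: 25 uM single conc, duplicate; secondary: concentration series.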

[2] = target: Sodium channel protein type 1 subunit alpha (Rattus norvegicus) (UniProt P04774); assay: NVS_IC_rNaCh_site2: NovaScreen (NVS) Ion Channel Assay for rat Sodium Channel, Site 2 (NaCh) (AID 2283322);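 also: hit means loss of radioligand binding signal relative to DMSO so AC50 marks displacement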
How it was run: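 Initial duplicate single-point testing at 25 uM, followed by concentration-response runs for actives. Binding of radioligand to rat forebrain membranes quantified after 1 h via filter-based radiodetection.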

[3] = target: rat Thyrotropin Releasing Hormone Receptor (TRH), Trhr (gene 25570) (UniProt Q01717); assay: NVS_GPCR_rTRH: NovaScreen (NVS) G Protein-Coupled Receptor Assay for rat Thyrotropin Releasing Hormone Receptor (TRH) (AID 2283329);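 also: hit means lower bound tracer signal versus DMSO baseline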
Chain of rat Thyrotropin Releasing Hormone Receptor (TRH), Trhr (gene 25570) (Q01717 whole entry, looked up): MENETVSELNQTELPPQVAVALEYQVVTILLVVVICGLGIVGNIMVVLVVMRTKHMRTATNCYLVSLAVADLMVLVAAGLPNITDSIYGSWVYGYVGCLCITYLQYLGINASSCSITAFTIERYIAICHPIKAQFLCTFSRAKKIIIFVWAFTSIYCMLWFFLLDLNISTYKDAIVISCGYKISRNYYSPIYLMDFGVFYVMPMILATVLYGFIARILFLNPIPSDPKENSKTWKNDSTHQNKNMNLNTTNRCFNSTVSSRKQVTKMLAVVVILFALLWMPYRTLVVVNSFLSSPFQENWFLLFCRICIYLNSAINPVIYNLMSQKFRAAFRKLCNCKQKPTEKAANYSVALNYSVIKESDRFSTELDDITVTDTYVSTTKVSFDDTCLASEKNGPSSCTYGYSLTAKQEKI
How it was run: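 Rat forebrain membrane prep, radioligand displacement, filter scintillation readout at 4 h. Single conc 25 uM, duplicate; actives retested as concentration series. DMSO = negative control/baseline.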

[4] = target: bovine Estrogen Receptor (ER), ESR1 (gene 407238) (UniProt P49884); assay: NVS_NR_bER: NovaScreen (NVS) Nuclear Receptor Binding Assay for bovine Estrogen Receptor (ER) (AID 2283345);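 also: actives lower the bound radioligand count which means they displace the ER ligand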
Chain of bovine Estrogen Receptor (ER), ESR1 (gene 407238) (P49884 whole entry, looked up): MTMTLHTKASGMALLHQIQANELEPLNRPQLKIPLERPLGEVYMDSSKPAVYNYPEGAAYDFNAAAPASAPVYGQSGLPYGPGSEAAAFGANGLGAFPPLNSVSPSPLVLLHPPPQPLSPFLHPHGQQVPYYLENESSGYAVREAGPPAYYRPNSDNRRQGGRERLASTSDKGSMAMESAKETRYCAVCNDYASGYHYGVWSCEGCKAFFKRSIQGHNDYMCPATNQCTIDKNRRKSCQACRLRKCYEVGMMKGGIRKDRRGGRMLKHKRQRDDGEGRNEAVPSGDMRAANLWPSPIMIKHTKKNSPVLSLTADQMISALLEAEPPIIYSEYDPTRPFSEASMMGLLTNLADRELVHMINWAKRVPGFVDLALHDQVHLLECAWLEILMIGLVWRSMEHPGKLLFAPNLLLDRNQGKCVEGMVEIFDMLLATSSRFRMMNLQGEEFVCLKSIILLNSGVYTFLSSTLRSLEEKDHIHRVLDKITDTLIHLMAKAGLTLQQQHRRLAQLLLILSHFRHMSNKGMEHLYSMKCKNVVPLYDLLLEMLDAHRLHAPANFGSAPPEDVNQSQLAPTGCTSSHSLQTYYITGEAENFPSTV
How it was run: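 Scintillation counting of displaced radioligand gave the readout; bovine uterine membrane extract supplied the receptor. Measured 18 h post-dose, normalized to DMSO baseline. Single 25 uM duplicate screen preceded concentration-response follow-up.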

[5] = target: chimpanzee Androgen Receptor (AR), AR (gene 747460) (UniProt O97775); assay: NVS_NR_cAR: NovaScreen (NVS) Nuclear Receptor Binding Assay for chimpanzee Androgen Receptor (AR) (AID 2283346);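 also: radioligand displacement from AR measured by scintillation counting in a cell-free assay; a loss of bound radioligand signal versus DMSO counts as binding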
Chain of chimpanzee Androgen Receptor (AR), AR (gene 747460) (O97775 whole entry, looked up): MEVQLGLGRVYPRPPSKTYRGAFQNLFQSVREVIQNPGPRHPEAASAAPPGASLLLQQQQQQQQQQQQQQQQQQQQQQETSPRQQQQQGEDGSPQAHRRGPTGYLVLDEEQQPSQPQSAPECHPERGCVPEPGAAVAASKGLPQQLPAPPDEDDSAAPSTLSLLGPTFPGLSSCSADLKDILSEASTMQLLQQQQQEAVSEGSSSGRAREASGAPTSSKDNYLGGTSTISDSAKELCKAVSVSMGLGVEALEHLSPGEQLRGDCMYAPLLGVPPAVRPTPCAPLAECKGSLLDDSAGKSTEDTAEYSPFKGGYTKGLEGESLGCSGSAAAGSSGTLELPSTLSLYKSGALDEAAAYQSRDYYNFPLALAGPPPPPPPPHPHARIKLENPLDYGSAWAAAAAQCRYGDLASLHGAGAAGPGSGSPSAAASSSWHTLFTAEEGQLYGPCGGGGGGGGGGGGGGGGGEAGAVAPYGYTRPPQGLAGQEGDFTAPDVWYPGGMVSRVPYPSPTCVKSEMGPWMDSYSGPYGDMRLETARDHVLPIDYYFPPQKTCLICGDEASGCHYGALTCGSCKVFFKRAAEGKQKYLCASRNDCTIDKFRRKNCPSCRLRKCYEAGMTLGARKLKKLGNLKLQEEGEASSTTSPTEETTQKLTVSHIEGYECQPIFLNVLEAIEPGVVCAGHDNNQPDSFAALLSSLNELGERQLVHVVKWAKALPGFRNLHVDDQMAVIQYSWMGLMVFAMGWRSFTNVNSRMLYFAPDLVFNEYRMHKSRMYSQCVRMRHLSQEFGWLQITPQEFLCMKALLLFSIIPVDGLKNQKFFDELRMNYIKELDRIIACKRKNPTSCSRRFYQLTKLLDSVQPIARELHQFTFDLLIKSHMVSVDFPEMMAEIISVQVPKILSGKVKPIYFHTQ
How it was run: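 Cell-free competition binding with insect-cell (Sf9/Sf21) extracted chimpanzee AR; scintillation signal from lysate at 72 h. Screened in duplicate at 25 uM, then concentration-response for actives; fitting relative to DMSO.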

[6] = target: Estrogen receptor (Homo sapiens) (UniProt P03372); assay: NVS_NR_hER: NovaScreen (NVS) Nuclear Receptor Binding Assay for human Estrogen Receptor (ER) (AID 2283348)
Chain of Estrogen receptor (Homo sapiens) (P03372 whole entry, looked up, the tested form may be a part): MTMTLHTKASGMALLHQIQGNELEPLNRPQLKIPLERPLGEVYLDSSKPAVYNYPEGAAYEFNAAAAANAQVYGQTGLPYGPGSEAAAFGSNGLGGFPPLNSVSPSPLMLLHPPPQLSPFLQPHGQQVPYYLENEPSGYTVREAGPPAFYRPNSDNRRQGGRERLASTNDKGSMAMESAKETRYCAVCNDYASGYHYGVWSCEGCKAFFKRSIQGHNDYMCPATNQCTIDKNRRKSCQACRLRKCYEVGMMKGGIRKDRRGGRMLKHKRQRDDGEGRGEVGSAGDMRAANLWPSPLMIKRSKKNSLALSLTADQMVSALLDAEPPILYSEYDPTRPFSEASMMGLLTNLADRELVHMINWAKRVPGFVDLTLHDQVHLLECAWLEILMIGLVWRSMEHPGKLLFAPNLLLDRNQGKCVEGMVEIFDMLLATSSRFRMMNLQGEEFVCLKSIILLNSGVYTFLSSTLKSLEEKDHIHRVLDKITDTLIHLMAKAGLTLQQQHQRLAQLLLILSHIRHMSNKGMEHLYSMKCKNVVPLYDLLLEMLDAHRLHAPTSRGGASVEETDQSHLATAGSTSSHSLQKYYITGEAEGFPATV
How it was run: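 Cell-free MCF7-derived ER preparation, specific radioligand displaced by test compound, read by scintillation counting 18 h post-dosing. Duplicate single-point 25 uM screen, then concentration-response confirmation; DMSO baseline.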

[7] = target: Estrogen receptor (Homo sapiens) (UniProt P03372); assay: OT_ER_ERaERa_1440: Odyssey Thera (OT) 24-hour HEK293T Protein-Complementation Assay for Estrogen Receptor-alpha/-alpha Homodimer (AID 2283349);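 also: hits raise fluorescence above DMSO for agonists and antagonists alike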
How it was run: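 HEK293T, stable ERα LBD (aa 310-547) homodimer PCA; 24 h compound exposure; mean fluorescence intensity (nuclear for agonists, nuclear plus cytoplasmic for antagonists) vs vehicle; positive fitting direction, DMSO baseline.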

[8] = target: Estrogen receptor (Homo sapiens) (UniProt P03372); assay: OT_ER_ERaERa_0480: Odyssey Thera (OT) 8-hour HEK293T Protein-Complementation Assay for Estrogen Receptor-alpha/-alpha Homodimer (AID 2283351);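 also: rise in fluorescence from reassembled reporter fragments on ERα LBD homodimer in nucleus or whole cell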
How it was run: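 Measures ERα LBD (aa 310-547) homodimer complementation in stably transfected HEK293T at 8 h post-dose, with fluorescence intensity quantified on a laser scanning cytometer relative to DMSO controls.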

[9] = target: Estrogen receptor (Homo sapiens) + Estrogen receptor beta (Homo sapiens) (UniProt P03372+Q92731); assay: OT_ER_ERaERb_0480: Odyssey Thera (OT) 8-hour HEK293T Protein-Complementation Assay for Estrogen Receptor-alpha/-beta Heterodimer (AID 2283352)
Chain of Estrogen receptor (Homo sapiens) + Estrogen receptor beta (Homo sapiens) (P03372 whole entry, looked up, the tested form may be a part): as above
Chain of Estrogen receptor (Homo sapiens) + Estrogen receptor beta (Homo sapiens) (Q92731 whole entry, looked up, the tested form may be a part): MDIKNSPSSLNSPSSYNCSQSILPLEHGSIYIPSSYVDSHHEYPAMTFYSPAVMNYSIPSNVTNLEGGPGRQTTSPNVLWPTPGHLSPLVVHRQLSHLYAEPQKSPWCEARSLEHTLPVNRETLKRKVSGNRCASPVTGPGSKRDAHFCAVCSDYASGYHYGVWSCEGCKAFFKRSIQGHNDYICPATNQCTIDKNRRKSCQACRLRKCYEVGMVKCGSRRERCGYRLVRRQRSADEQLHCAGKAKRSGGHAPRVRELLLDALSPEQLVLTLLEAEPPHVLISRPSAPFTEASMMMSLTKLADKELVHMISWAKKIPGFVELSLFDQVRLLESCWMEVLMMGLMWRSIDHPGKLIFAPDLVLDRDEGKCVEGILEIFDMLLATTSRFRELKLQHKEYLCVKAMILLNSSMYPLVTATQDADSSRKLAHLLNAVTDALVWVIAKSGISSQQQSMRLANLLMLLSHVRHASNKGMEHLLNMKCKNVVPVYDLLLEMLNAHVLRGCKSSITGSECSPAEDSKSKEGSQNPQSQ
How it was run: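 Human HEK293T cells were treated for 8 hours and receptor heterodimerisation was detected through reconstitution of a fluorescent reporter split between ER-alpha and ER-beta ligand-binding domains. Activity was analysed as gain of signal against DMSO.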

[10] = target: human Peripheral-type Benzodiazepine Receptor (PBR), TSPO (gene 706) (UniProt P30536); assay: NVS_MP_hPBR: NovaScreen (NVS) Membrane Protein Assay for human Peripheral-type Benzodiazepine Receptor (PBR) (AID 2283331);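 also: hits reduce radioligand binding relative to DMSO baseline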
Chain of human Peripheral-type Benzodiazepine Receptor (PBR), TSPO (gene 706) (P30536 whole entry, looked up): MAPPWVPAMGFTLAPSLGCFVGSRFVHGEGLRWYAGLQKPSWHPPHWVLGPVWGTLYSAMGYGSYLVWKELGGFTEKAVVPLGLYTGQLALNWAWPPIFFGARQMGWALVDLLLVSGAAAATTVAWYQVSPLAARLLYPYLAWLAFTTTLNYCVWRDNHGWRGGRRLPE
How it was run: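 Cell-free binding to human colonic membrane preparations measured by filter-based scintillation counting after 1 h. Compounds first run at 25 uM in duplicate, then concentration series for actives; signal loss against DMSO baseline.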

[11] = target: human Neurokinin, NK2 Receptor, TACR2 (gene 6865) (UniProt P21452); assay: NVS_GPCR_hNK2: NovaScreen (NVS) G Protein-Coupled Receptor Assay for human Neurokinin, NK2 Receptor (AID 2283278);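 also: actives reduce bound radioligand signal relative to DMSO baseline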
Chain of human Neurokinin, NK2 Receptor, TACR2 (gene 6865) (P21452 whole entry, looked up): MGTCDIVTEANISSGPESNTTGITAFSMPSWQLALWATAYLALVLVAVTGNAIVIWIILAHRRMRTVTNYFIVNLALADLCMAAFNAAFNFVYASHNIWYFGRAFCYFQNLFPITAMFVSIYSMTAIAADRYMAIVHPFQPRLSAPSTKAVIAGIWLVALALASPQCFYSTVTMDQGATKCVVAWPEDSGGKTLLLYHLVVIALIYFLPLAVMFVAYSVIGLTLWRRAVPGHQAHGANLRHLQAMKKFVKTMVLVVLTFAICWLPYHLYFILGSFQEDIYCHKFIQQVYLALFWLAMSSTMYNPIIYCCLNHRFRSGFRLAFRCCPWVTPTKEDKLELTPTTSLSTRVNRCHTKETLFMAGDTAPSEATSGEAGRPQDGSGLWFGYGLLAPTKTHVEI
How it was run: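 Filter-based scintillation counting measured radioligand bound to receptor extracted from CHO cells, 4 hours after compound addition. Chemicals screened first at 25 uM in duplicate, with actives retested in concentration series relative to DMSO.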

[12] = target: rat Adrenergic Receptor, Alpha 2 (Adra2), Non-selective Binding, Adra2a (gene 25083) (UniProt P22909); assay: NVS_GPCR_rAdra2_NonSelective: NovaScreen (NVS) G Protein-Coupled Receptor Assay for rat Adrenergic Receptor, Alpha 2 (Adra2), Non-selective Binding (AID 2283299)
Chain of rat Adrenergic Receptor, Alpha 2 (Adra2), Non-selective Binding, Adra2a (gene 25083) (P22909 whole entry, looked up): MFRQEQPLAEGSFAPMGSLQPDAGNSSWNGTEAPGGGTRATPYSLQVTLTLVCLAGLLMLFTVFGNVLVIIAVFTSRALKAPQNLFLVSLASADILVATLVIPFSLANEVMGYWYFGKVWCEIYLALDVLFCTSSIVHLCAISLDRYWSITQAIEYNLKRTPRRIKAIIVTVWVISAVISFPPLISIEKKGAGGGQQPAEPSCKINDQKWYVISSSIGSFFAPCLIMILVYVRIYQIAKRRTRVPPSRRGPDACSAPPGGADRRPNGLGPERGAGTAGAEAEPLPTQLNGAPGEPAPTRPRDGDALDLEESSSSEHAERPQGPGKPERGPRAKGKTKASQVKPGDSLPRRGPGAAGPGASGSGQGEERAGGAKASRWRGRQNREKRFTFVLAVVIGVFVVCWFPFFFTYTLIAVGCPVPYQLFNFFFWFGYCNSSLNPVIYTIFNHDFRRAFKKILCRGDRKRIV
How it was run: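 Filter-based scintillation counting of radioligand binding to rat cortical membrane receptors, measured 1.25 hours post-dosing; loss of signal versus DMSO indicates displacement. Initial single-concentration duplicate at 25 uM, then concentration series.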

[13] = NVS_IC_rCaBTZCHL: NovaScreen (NVS) Ion Channel Assay for Calcium Channel, Type L, Benzothiazepine Site (CaBTZCHL) (AID 2283337)
How it was run: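 Benzothiazepine-site binding was assessed in a tissue-derived, cell-free rat cortical membrane system. After 1.5 h exposure, radioactivity retained on filters was quantified by scintillation; positive and negative controls accompanied every plate.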

[14] = target: human Androgen Receptor (AR), AR (gene 367) (UniProt P10275); assay: NVS_NR_hAR: NovaScreen (NVS) Nuclear Receptor Binding Assay for human Androgen Receptor (AR) (AID 2283332)
How it was run: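 Radioligand competitive binding, scintillation read-out, in cell-free extract from LnCAP, measured 20 h after dosing. Screened first in duplicate at 25 uM, then concentration series for actives; activity fitted against DMSO.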

Compound: C#C[C@]1(O)CC[C@H]2[C@@H]3CCc4cc(OC)ccc4[C@H]3CC[C@@]21C
- outcome [1]: inactive
- outcome [2]: inactive
- outcome [3]: inactive
- AC50 [4]: 0.0305 µM (active)
- AC50 [5]: 3.99 µM (active)
- AC50 [6]: 0.00229 µM (active)
- outcome [6]: inactive
- AC50 [7]: 17.1 µM (active)
- AC50 [8]: 9.95 µM (active)

Compound: Cc1cc(C)cc(O)c1
- outcome [1]: inactive
- outcome [6]: inactive
- outcome [7]: inactive
- outcome [8]: inactive
- outcome [9]: inactive

Compound: CCCCCCOC(=O)c1ccccc1O
- outcome [7]: inactive
- outcome [8]: inactive
- AC50 [9]: 60.2 µM (active)

Compound: OC[C@@H](O)[C@@H](O)[C@H](O)[C@@H](O)CO
- outcome [7]: inactive
- outcome [8]: inactive

Compound: CCCCOCCOCCOC(=O)CCCCC(=O)OCCOCCOCCCC
- outcome [10]: inactive

Compound: Nc1ccc([N+](=O)[O-])cc1O
- outcome [11]: inactive
- outcome [4]: inactive
- outcome [6]: inactive

Compound: CCCCC(CC)COP(=O)(O)OCC(CC)CCCC (configuration not stated)
- outcome [3]: inactive
- outcome [6]: inactive
- outcome [7]: inactive
- outcome [8]: inactive

Compound: Oc1ccc(Nc2ccccc2)cc1
- outcome [11]: inactive
- outcome [12]: inactive
- outcome [13]: inactive
- AC50 [4]: 25 µM (active)
- AC50 [6]: 8.86 µM (active)

Compound: CNC(=S)NC
- outcome [7]: inactive
- outcome [8]: inactive

Compound: CCCCCCOC(=O)c1ccccc1
- outcome [3]: inactive
- outcome [7]: inactive
- outcome [8]: inactive
- outcome [9]: inactive

Compound: O[Si](c1ccccc1)(c1ccccc1)c1ccccc1
- outcome [2]: inactive

Compound: Cc1ccc(S(=O)(=O)NCl)cc1
- outcome [7]: inactive
- outcome [8]: inactive

Compound: CCCCOc1ccc(N)cc1
- outcome [7]: inactive
- outcome [8]: inactive
- outcome [9]: inactive

Compound: COC(=O)C1CCC(C(=O)OC)CC1 (configuration not stated)
- outcome [7]: inactive
- outcome [8]: inactive
- outcome [9]: inactive

Compound: CC/C=C\CCOC(C)=O
- outcome [7]: inactive
- outcome [8]: inactive
- outcome [9]: inactive

Compound: c1ccc(B(c2ccccc2)c2ccccc2)cc1
- outcome [4]: inactive
- AC50 [5]: 17.5 µM (active)
- AC50 [6]: 13.9 µM (active)
- AC50 [7]: 78.5 µM (active)
- AC50 [8]: 55.7 µM (active)

Compound: O=C(OCCOCCOCCOC(=O)c1ccccc1)c1ccccc1
- AC50 [10]: 9.76 µM (active)
- outcome [7]: inactive
- outcome [8]: inactive
- outcome [9]: inactive

Compound: CC(=O)Nc1ccc(N=Nc2cc(C)ccc2O)cc1
- AC50 [10]: 2.21 µM (active)
- AC50 [14]: 31.4 µM (active)
- outcome [5]: inactive
